# According to PubChem BioAssay (EPA / NIEHS):
# Activity calls are given as the source filed them. The calls were made as follows: active = hit-call score of the fitted dose curve at least 0.9, where 1 is the maximum; inactive = score below 0.9.
# Experiments:
# [1] = target: Bile acid receptor (Homo sapiens) (UniProt Q96RI1); assay: ATG_IR1_CIS: Attagene CIS-FACTORIAL HepG2 Assay for human Nuclear Receptor Subfamily 1 Group H Member 4 (NR1H4), IR1 submotif (AID 2282946); settings: IR1 reporter transcription, actives raise or lower the signal
# How it was run: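 HepG2 cells transiently transfected with multiple cis-promoter-driven reporter units to measure endogenous transcription factor activity; 24 h exposure. Reporter mRNA read by RT-PCR, FAM labelling, HpaI digestion and capillary electrophoresis. Bidirectional fit versus DMSO.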
# [2] = ATG_GRE_CIS: Attagene CIS-FACTORIAL HepG2 Assay for human Glucocorticoid Response Elements (GRE) (AID 2282947); settings: HepG2 GRE cis-reporter, Attagene multiplex mRNA; actives raise or lower the signal
# How it was run: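 Endogenous transcription factor activity is read through cis-element reporter constructs transiently transfected into HepG2 cells. After 24 h treatment, labelled RT-PCR products are resolved by capillary electrophoresis; DMSO sets baseline for bidirectional curve fitting.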
# [3] = ATG_ISRE_CIS: Attagene CIS-FACTORIAL HepG2 Assay for human Interferon Regulatory Factor 1 (IRF1) binding to an Interferon-Stimulated Response Element (ISRE) (AID 2282948); settings: HepG2 ISRE cis-reporter (Attagene), mRNA transcription readout; actives raise or lower the signal
# How it was run: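 Quantitation relies on labelled RT-PCR fragments separated by capillary electrophoresis. Human HepG2 cells bearing cis-promoter reporter constructs were treated 24 h; DMSO served as baseline for bidirectional fitting.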
# [4] = ATG_M_32_CIS: Attagene CIS-FACTORIAL HepG2 Assay for M32 Transcription Factor (Internal Marker) (AID 2282949); settings: HepG2 Attagene cis-factorial M32 reporter, mRNA; actives raise or lower the signal;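 also: background control marker of the multiplexed CIS panel rather than a real target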
# How it was run: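 Internal background marker read-out: RT-PCR/capillary electrophoresis fluorescence of reporter transcripts from transiently transfected HepG2 cells after 24 h chemical exposure. Activity fitted bidirectionally relative to DMSO negative control.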
# [5] = ATG_M_06_CIS: Attagene CIS-FACTORIAL HepG2 Assay for M06 Transcription Factor (Internal Marker) (AID 2282950); settings: HepG2 Attagene CIS-FACTORIAL M06 internal marker reporter; actives raise or lower the signal
# How it was run: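 Fluorescence-labelled RT-PCR products from cis-promoter reporter units, cut with HpaI and resolved by capillary electrophoresis, give the signal. Cells are human HepG2, dosed for 24 h. Serves as background control, fitted relative to DMSO.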
# [6] = target: Hypoxia-inducible factor 1-alpha (Homo sapiens) (UniProt Q16665); assay: ATG_HIF1a_CIS: Attagene CIS-FACTORIAL HepG2 Assay for human Hypoxia Inducible Factor 1 (HIF1A) (AID 2282951); settings: HepG2 Attagene cis-factorial HIF1a reporter transcription; actives raise or lower the signal
# How it was run: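 Measures endogenous transcription-factor activity through cis-regulated reporter mRNA in HepG2. Cells dosed 24 h; transcripts quantified by RT-PCR with 6-FAM-labelled products separated by capillary electrophoresis; DMSO serves as negative control.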
# [7] = target: Hepatocyte nuclear factor 6 (Homo sapiens) (UniProt Q9UBC0); assay: ATG_HNF6_CIS: Attagene CIS-FACTORIAL HepG2 Assay for human Hepatocyte Nuclear Factor 6 (HNF6) (AID 2282952); settings: HepG2 Attagene cis-factorial HNF6 reporter transcription; actives raise or lower the signal
# How it was run: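 Transiently transfected HepG2 cells expressing cis-regulated reporter transcription units were exposed to chemical for 24 h in a 24-well format. Reporter transcript abundance was determined by fluorescence capillary electrophoresis.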
# [8] = target: Heat shock factor protein 1 (Homo sapiens) (UniProt Q00613); assay: ATG_HSE_CIS: Attagene CIS-FACTORIAL HepG2 Assay for human Heat Shock Transcription Factor 1 (HSE) (AID 2282953); settings: HepG2 HSE cis-reporter, Attagene RNA transcription; actives raise or lower the signal
# How it was run: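 After a 24 h incubation with test chemical, transfected HepG2 cells were harvested for RNA; reporter transcripts were measured by RT-PCR and capillary electrophoresis. Values reflect gain or loss of signal relative to DMSO.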
# [9] = ATG_MRE_CIS: Attagene CIS-FACTORIAL HepG2 Assay for human Metal Responsive Element (MRE) (AID 2282954); settings: HepG2 MRE cis-reporter transcription, Attagene multiplex; actives raise or lower the signal
# How it was run: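 Fluorescent reporter fragments separated by capillary electrophoresis give mRNA induction for the MRE unit after 24 h treatment of transfected HepG2 cells. Endogenous transcription-factor activity is read; DMSO serves as negative control and baseline.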
# [10] = target: Paired box protein Pax-6 (Homo sapiens) (UniProt P26367); assay: ATG_Pax6_CIS: Attagene CIS-FACTORIAL HepG2 Assay for human Paired Box 6 (PAX6) (AID 2282956); settings: HepG2 CIS-FACTORIAL PAX6 reporter transcription, RNA readout; actives raise or lower the signal
# How it was run: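 After twenty-four hours of chemical exposure, transfected HepG2 cells are harvested for RNA. Cis-promoter reporter transcripts are amplified, fluorescently labelled and sized by capillary electrophoresis, with gain and loss of signal scored against DMSO.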
# [11] = ATG_PXRE_CIS: Attagene CIS-FACTORIAL HepG2 Assay for human Pregnane X Receptor Element (PXRE) (AID 2282957); settings: HepG2 Attagene CIS-FACTORIAL PXRE reporter, mRNA; actives raise or lower the signal
# How it was run: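 Cis-element reporter mRNA in human hepatoma HepG2 cells is measured 24 h post-dosing by RT-PCR, primer-extension labeling and capillary electrophoresis; gain or loss of signal is fitted relative to DMSO.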
# [12] = ATG_PPRE_CIS: Attagene CIS-FACTORIAL HepG2 Assay for human Peroxisome Proliferator-activated Response Element (PPRE) (AID 2282958); settings: HepG2 PPRE cis-element reporter, Attagene transcription factor profiling; actives raise or lower the signal
# How it was run: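 Cells are first transfected transiently with the multiplexed reporter library, then dosed for 24 h. Total RNA is reverse-transcribed, amplified, fluorescently end-labeled and HpaI-cut before capillary electrophoresis; activity is fitted bidirectionally against DMSO controls.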
# [13] = ATG_Sox_CIS: Attagene CIS-FACTORIAL HepG2 Assay for human SRY-box transcription factor (SOX) (AID 2282960); settings: HepG2 Attagene cis-factorial SOX reporter, mRNA; actives raise or lower the signal
# How it was run: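 Transient MRTU transfection of HepG2; 24 h compound incubation; TriZol RNA, oligo(dT) RT, PCR, 6-FAM primer extension, HpaI cut, CE. Bidirectional fit, DMSO = baseline.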
# [14] = target: Transcription factor Sp1 (Homo sapiens) (UniProt P08047); assay: ATG_Sp1_CIS: Attagene CIS-FACTORIAL HepG2 Assay for human Specificity Protein 1 (Sp1) (AID 2282961); settings: HepG2 Sp1 cis-reporter transcription, actives raise or lower the signal
# How it was run: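 Endogenous Sp1 activity was gauged in human liver HepG2 cells bearing transfected reporter units under a cis-regulating promoter. After 24 h dosing, reporter mRNA was quantified by RT-PCR with capillary electrophoresis, and activity fitted bidirectionally versus DMSO.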
# [15] = ATG_SREBP_CIS: Attagene CIS-FACTORIAL HepG2 Assay for human Sterol Regulatory Element Binding (SREBP) (AID 2282962); settings: HepG2 Attagene cis-factorial SREBP reporter, mRNA; actives raise or lower the signal
# How it was run: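 Twenty-four hours after chemical dosing of transfected HepG2 cultures, reporter RNA was converted to cDNA, amplified, end-labelled with 6-FAM and resolved by capillary electrophoresis. Responses were fitted relative to DMSO.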
# [16] = target: Signal transducer and activator of transcription 3 (Homo sapiens) (UniProt P40763); assay: ATG_STAT3_CIS: Attagene CIS-FACTORIAL HepG2 Assay for human Signal Transducer and Activator of Transcription 3 (STAT3) (AID 2282963); settings: HepG2, Attagene cis-factorial STAT3 reporter transcription; actives raise or lower the signal
# How it was run: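 Values derive from bidirectional fits relative to DMSO of reporter mRNA levels, measured by RT-PCR with capillary electrophoresis, in HepG2 cells carrying transiently transfected cis-regulated reporter units and exposed 24 h.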
# [17] = ATG_TCF_b_cat_CIS: Attagene CIS-FACTORIAL HepG2 Assay for human T-Cell-Factor with beta-catenin (TCF/b-cat) (AID 2282965); settings: HepG2 TCF/beta-catenin cis-reporter transcription, actives raise or lower the signal
# How it was run: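 HepG2, transient MRTU transfection, cis-element-driven reporters (endogenous TFs). 24 h compound exposure. Readout: reporter mRNA by RT-PCR + 6-FAM primer extension, HpaI digest, capillary electrophoresis. Gain/loss fit vs DMSO baseline.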
# [18] = ATG_PBREM_CIS: Attagene CIS-FACTORIAL HepG2 Assay for human Phenobarbital-responsive Enhancer Module (PBREM) (AID 2282955); settings: HepG2 PBREM cis-reporter, Attagene multiplexed transcription; actives raise or lower the signal
# How it was run: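 Fluorescence of labelled reporter cDNA fragments, resolved by capillary electrophoresis, gives mRNA induction in transfected HepG2 cells treated for 24 h; DMSO serves as negative control and baseline.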
# [19] = ATG_RORE_CIS: Attagene CIS-FACTORIAL HepG2 Assay for human RAR-related Orphan Receptor Element (RORE) (AID 2282959); settings: HepG2 Attagene cis-factorial RORE reporter, mRNA; actives raise or lower the signal
# How it was run: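 Cells were HepG2 carrying transfected cis-regulated reporter constructs, dosed for 24 hours. Total RNA was reverse-transcribed and reporter cDNA amplified, fluorescently labeled and sized by capillary electrophoresis. Activity was fitted bidirectionally relative to DMSO.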
# [20] = ATG_TA_CIS: Attagene CIS-FACTORIAL HepG2 Assay for human TA Basal Promoter (AID 2282964); settings: HepG2 Attagene CIS-factorial TA basal promoter reporter; actives raise or lower the signal
# How it was run: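 Multiplexed mRNA reporter assay, HepG2, 24 h. Reporter cDNA amplified, 6-FAM primer-extended, HpaI-cut, CE-sized; DMSO = negative control and baseline.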
# Chain of Transcription factor Sp1 (Homo sapiens) (P08047 whole entry, looked up): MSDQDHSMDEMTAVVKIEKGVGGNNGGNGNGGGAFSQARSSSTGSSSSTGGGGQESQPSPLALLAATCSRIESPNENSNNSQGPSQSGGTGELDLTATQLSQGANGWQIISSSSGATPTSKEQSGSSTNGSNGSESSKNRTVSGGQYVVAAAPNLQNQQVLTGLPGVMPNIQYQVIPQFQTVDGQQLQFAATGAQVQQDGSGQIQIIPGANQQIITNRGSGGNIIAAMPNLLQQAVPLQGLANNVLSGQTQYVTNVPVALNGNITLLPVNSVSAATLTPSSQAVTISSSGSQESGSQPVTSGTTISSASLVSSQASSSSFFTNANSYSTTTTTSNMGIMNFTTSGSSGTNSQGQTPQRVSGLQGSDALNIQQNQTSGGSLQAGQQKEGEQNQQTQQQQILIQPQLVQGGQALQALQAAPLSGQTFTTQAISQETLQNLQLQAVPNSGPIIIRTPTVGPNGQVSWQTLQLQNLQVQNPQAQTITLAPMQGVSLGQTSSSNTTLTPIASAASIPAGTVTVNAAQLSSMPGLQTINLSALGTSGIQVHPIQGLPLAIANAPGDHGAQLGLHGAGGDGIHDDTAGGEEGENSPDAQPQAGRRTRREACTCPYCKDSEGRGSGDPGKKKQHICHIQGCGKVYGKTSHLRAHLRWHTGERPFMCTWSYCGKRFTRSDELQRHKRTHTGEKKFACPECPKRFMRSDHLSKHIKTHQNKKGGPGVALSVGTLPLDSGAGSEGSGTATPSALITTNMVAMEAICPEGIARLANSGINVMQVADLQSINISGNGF
# Chain of Heat shock factor protein 1 (Homo sapiens) (Q00613 whole entry, looked up): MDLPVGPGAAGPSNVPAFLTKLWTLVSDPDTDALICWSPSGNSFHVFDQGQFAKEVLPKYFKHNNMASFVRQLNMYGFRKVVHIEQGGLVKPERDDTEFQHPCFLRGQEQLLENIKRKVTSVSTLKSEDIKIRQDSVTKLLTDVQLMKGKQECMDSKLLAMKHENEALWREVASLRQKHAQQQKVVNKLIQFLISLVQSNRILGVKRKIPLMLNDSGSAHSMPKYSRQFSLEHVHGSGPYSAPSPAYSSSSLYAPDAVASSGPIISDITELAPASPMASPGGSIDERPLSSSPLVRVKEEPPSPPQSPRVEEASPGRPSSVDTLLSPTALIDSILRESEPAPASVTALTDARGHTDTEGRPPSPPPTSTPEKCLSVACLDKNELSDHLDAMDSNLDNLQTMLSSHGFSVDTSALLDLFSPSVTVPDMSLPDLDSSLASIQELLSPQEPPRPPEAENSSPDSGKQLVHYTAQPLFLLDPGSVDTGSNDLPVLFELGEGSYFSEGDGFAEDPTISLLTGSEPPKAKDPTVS
# Chain of Bile acid receptor (Homo sapiens) (Q96RI1 whole entry, looked up): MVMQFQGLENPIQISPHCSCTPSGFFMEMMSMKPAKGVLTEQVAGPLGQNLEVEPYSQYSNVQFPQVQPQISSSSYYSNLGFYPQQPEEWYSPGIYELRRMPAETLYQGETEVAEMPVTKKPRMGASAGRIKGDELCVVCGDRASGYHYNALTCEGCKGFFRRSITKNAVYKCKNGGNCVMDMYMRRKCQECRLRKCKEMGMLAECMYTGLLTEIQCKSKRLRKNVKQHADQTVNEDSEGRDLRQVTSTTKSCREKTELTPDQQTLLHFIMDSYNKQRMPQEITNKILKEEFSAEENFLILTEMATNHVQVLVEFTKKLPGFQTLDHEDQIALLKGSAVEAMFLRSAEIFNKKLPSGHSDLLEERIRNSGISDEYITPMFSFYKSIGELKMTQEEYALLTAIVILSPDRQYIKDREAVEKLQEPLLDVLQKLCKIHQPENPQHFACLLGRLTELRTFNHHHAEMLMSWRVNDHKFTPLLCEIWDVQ
# Chain of Hypoxia-inducible factor 1-alpha (Homo sapiens) (Q16665 whole entry, looked up): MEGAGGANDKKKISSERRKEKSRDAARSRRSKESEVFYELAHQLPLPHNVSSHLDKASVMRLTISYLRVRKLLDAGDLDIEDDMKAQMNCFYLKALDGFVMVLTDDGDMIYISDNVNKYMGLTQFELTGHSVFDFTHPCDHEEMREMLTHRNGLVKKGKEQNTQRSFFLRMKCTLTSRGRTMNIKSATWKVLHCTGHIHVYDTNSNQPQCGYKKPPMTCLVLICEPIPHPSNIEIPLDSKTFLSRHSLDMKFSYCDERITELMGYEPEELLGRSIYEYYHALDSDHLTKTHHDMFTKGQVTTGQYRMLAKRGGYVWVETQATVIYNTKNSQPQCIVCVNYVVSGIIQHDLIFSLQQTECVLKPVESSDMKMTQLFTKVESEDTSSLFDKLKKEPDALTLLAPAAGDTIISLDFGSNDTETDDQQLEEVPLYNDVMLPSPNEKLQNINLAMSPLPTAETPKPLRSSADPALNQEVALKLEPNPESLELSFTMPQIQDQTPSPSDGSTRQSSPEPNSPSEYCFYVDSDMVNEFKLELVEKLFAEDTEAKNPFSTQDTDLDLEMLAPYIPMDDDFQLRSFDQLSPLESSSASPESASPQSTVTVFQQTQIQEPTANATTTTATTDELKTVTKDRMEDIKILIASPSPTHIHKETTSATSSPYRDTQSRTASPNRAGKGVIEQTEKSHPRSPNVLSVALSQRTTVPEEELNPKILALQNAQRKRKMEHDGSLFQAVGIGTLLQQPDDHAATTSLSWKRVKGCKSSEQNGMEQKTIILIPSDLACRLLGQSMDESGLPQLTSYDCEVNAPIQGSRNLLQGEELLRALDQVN
# Chain of Signal transducer and activator of transcription 3 (Homo sapiens) (P40763 whole entry, looked up): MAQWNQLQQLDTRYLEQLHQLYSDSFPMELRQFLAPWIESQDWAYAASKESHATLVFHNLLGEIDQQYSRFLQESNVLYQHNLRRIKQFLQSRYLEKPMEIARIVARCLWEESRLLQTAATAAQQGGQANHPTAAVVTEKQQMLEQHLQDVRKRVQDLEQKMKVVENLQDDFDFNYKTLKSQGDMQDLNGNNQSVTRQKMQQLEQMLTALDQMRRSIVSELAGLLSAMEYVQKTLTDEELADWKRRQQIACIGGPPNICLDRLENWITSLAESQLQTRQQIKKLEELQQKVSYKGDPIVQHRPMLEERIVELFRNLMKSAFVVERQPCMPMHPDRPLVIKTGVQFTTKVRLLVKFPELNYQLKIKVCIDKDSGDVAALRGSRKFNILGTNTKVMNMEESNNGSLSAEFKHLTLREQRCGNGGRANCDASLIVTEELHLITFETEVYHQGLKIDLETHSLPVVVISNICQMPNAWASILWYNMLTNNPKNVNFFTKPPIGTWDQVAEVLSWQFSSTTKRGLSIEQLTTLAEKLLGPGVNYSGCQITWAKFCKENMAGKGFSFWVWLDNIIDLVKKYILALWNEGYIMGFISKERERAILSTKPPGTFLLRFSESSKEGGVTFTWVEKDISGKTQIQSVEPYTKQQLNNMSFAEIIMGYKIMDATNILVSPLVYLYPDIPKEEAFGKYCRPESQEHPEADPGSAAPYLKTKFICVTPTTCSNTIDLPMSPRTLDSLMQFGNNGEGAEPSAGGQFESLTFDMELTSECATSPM
# Chain of Hepatocyte nuclear factor 6 (Homo sapiens) (Q9UBC0 whole entry, looked up): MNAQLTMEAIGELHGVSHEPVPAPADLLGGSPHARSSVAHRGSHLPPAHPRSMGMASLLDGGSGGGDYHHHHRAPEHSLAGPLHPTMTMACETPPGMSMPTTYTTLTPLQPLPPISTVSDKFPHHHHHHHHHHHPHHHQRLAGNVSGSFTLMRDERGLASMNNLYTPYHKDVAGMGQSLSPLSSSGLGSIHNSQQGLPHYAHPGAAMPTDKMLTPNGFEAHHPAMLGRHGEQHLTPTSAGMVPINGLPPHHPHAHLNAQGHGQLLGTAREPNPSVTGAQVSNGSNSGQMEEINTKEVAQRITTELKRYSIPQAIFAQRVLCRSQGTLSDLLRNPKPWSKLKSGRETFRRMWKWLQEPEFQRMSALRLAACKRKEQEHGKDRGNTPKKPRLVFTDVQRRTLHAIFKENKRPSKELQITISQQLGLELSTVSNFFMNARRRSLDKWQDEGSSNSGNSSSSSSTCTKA
# Chain of Paired box protein Pax-6 (Homo sapiens) (P26367 whole entry, looked up): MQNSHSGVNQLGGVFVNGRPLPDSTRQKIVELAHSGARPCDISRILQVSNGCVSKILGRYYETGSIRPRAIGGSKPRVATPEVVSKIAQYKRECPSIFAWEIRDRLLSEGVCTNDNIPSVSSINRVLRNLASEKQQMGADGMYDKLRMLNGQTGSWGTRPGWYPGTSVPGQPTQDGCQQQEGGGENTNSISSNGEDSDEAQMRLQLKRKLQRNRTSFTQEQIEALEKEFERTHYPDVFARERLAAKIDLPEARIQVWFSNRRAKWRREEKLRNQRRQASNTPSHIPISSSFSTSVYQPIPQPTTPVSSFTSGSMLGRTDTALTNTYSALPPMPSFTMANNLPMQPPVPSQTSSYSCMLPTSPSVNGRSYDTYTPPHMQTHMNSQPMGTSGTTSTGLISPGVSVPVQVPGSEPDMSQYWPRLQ
smiles,measurement,setting,value
CCCCCCCCCl,outcome,[1],inactive
same,outcome,[2],inactive
same,outcome,[3],inactive
same,outcome,[4],inactive
same,outcome,[5],inactive
same,outcome,[6],inactive
same,outcome,[7],inactive
same,outcome,[8],inactive
same,outcome,[9],inactive
same,outcome,[10],inactive
same,outcome,[11],inactive
same,outcome,[12],inactive
same,outcome,[13],inactive
same,outcome,[14],inactive
same,outcome,[15],inactive
same,outcome,[16],inactive
same,outcome,[17],inactive
CNC(=O)O/N=C/C(C)(C)S(C)=O (centres undefined),outcome,[1],inactive
same,outcome,[2],inactive
same,outcome,[3],inactive
same,outcome,[5],inactive
same,outcome,[6],inactive
same,outcome,[7],inactive
same,AC50,[8],154 µM (active)
same,outcome,[9],inactive
same,outcome,[18],inactive
same,outcome,[10],inactive
same,outcome,[12],inactive
same,outcome,[19],inactive
same,outcome,[13],inactive
same,outcome,[14],inactive
same,outcome,[15],inactive
same,outcome,[16],inactive
same,outcome,[20],inactive
same,outcome,[17],inactive
C=C(C)C(=O)[O][Sn]([CH2]CCC)([CH2]CCC)[CH2]CCC,AC50,[1],0.0112 µM (active)
same,outcome,[2],inactive
same,AC50,[3],0.612 µM (active)
same,outcome,[4],inactive
same,outcome,[5],inactive
same,outcome,[6],inactive
same,AC50,[7],0.656 µM (active)
same,AC50,[8],0.68 µM (active)
same,AC50,[9],0.412 µM (active)
same,outcome,[18],inactive
same,AC50,[10],0.514 µM (active)
same,outcome,[11],inactive
same,AC50,[12],0.0903 µM (active)
same,outcome,[19],inactive
same,outcome,[13],inactive
same,outcome,[14],inactive
same,outcome,[15],inactive
same,outcome,[16],inactive
same,AC50,[20],0.591 µM (active)
same,outcome,[17],inactive
CCNc1nc(NC(C)(C)C)nc(SC)n1,outcome,[1],inactive
same,outcome,[2],inactive
same,AC50,[3],100 µM (active)
same,outcome,[5],inactive
same,outcome,[6],inactive
same,outcome,[7],inactive
same,outcome,[8],inactive
same,outcome,[10],inactive
same,AC50,[11],1.67 µM (active)
same,AC50,[12],144 µM (active)
same,outcome,[19],inactive
same,outcome,[13],inactive
same,outcome,[14],inactive
same,outcome,[15],inactive
same,outcome,[16],inactive
same,outcome,[17],inactive
Oc1ccc(-c2ccccc2)cc1,outcome,[1],inactive
same,outcome,[2],inactive
same,AC50,[3],179 µM (active)
same,outcome,[4],inactive
same,outcome,[5],inactive
same,outcome,[6],inactive
same,outcome,[7],inactive
same,AC50,[9],149 µM (active)
same,AC50,[18],176 µM (active)
same,AC50,[10],100 µM (active)
same,outcome,[11],inactive
same,outcome,[12],inactive
same,AC50,[19],162 µM (active)
same,AC50,[14],147 µM (active)
same,outcome,[15],inactive
same,outcome,[16],inactive
same,outcome,[20],inactive
same,outcome,[17],inactive
NC(=S)Nc1ccccc1,outcome,[1],inactive
same,outcome,[2],inactive
same,outcome,[3],inactive
same,outcome,[4],inactive
same,outcome,[5],inactive
same,outcome,[6],inactive
same,outcome,[7],inactive
same,outcome,[8],inactive
same,outcome,[9],inactive
same,outcome,[10],inactive
same,outcome,[11],inactive
same,outcome,[12],inactive
same,outcome,[19],inactive
same,outcome,[13],inactive
same,outcome,[14],inactive
same,outcome,[15],inactive
same,outcome,[16],inactive
same,outcome,[20],inactive
same,outcome,[17],inactive
ClCc1cccnc1,outcome,[1],inactive
same,AC50,[2],72.5 µM (active)
same,outcome,[3],inactive
same,outcome,[4],inactive
same,outcome,[5],inactive
same,outcome,[6],inactive
same,outcome,[7],inactive
same,outcome,[8],inactive
same,AC50,[9],45.9 µM (active)
same,AC50,[10],75.4 µM (active)
same,outcome,[12],inactive
same,outcome,[19],inactive
same,outcome,[13],inactive
same,outcome,[15],inactive
same,outcome,[16],inactive
same,outcome,[20],inactive
